Test results published in PubChem BioAssay (NCI).
This is part of a sample that, as a whole, favours compounds with a hit. Of some 83,000 tested, about 20% had one in any assay.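 Percent growth is the endpoint: 0 to 100 indicates growth inhibition (40 means 60% inhibition), 0 means no net growth, and negative values indicate cell death.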 Values without a mark were called inactive. Active and inactive are the calls of the source. Rule for the calls: active = growth percent below 10; inactive = the rest.

The molecules below were run on ACHN renal (assay: NCI-60 one-dose screen, 48 h (100 = growth as untreated, 0 = no growth, -100 = all killed)). Conditions: 10 µM unless noted.
In the case of `CCCCCCCC[C@@H]1N[C@@H](C(=O)OC)Cc2c1[nH]c1ccccc21`, the growth is reported as 94.6%.
Molecule `COC(=O)c1cc(N=C2NC(=O)/C(=C/C=C/c3ccccc3)S2)ccc1O` has a growth of 46.5%.
Molecule `CSc1nnc(-c2cc3c([nH]c4ccccc43)c(-c3cccc(O)c3)n2)n1-c1ccccc1` has a growth of 36.3%.
`Cc1ccc(-c2nc([P+](c3ccccc3)(c3ccccc3)c3ccccc3)c(S(=O)(=O)c3ccc(C)cc3)o2)cc1` was tested, and the growth was -13.4% (active).
With `O=S(=O)(NCCNc1nccc(-c2c(-c3ccc(F)c(O)c3)nc3occn23)n1)c1ccc(Cl)cc1` the growth was 76.5%.
`COc1ccc2c(c1)c(-c1nc(-c3c[nH]c4ccncc34)cs1)cn2C` was tested, and the growth was -96.7% (active).
In the case of `CC(C)c1ccc(C(=O)Nc2nc3ccc(O)c(CN(C)C)c3s2)cc1`, the growth is reported as 81.6%.
Work on `O=C1Nc2ccccc2/C1=C/c1nc2ccccc2c(=O)[nH]1` yielded a growth of 91.9%.
With `O=C(c1ccccc1)c1ccc(C2CCCCC2)cc1` the growth was 97.1%.
Molecule `C=CC(=O)N1CCN(c2cccc(Oc3nccc(Nc4nnc(-c5ccc(Br)cc5)s4)n3)c2)CC1` has a growth of 72.9%.
Work on `O=C1C(Cl)=C(Nc2ccc(S(=O)(=O)N3CCOCC3)cc2)C(=O)c2ccccc21` yielded a growth of 59%.
`CCOC(=O)C1=C(C)NC(=O)NC1c1c(Cl)n(CCCl)c2ccccc12` (stereo not given) was tested, and the growth was 99%.
In the case of `CCCC/C=C/[C@@H]1C[C@H]1CCO`, the growth is reported as 104%.
In the case of `C=C(CBr)[C@@H]1CC[C@]2(C(=O)O)CC[C@]3(C)[C@H](CC[C@@H]4[C@@]5(C)CCC(=O)C(C)(C)[C@@H]5CC[C@]43C)[C@@H]12`, the growth is reported as 81.4%.
`CC/C=C\C[C@H](O)C/C=C1/C(=O)C=C[C@@H]1C/C=C\CCCC(=O)N(C)C` was tested, and the growth was -85% (active).
With `CNC(=O)c1[nH]cc(-c2ccc(OC)cc2)c1-c1cc(OC)c2c(c1OC)OCO2` the growth was 97.7%.
For `O=C(/C=C/c1cccs1)Nc1ncc(Cc2ccccc2F)s1`, the growth was 31.5%.
In the case of `CCCn1cc2c(=O)nc3sc(Cc4ccccc4)c(C)n3c2n1`, the growth is reported as 109%.
`CCC(C)N(CCNc1cc(OC)cc2cccnc12)CC(C)C` (stereo not given) gave a growth of 85.6%.
In the case of `C1CCC([PH+](C2CCCCC2)C2CCCCC2[PH+](C2CCCCC2)C2CCCCC2)CC1.[Au].[CH-]1CCCCC1C1CCCC[N-]1` (stereo not given), the growth is reported as -99.4% (active).
`O=C1/C(=C/c2ccccc2Br)COc2ccc(O)cc21` gave a growth of 74.6%.
For `O=C(Nc1ccccc1O)c1ccc(CNC(=O)c2sccc2Nc2ccnc(C(F)(F)F)c2)cc1`, the growth was 49.3%.
Molecule `N#Cc1c(-c2ccc(Cl)cc2)nc(NN2C(=O)c3ccccc3C2=O)nc1N1CCOCC1` has a growth of 104%.
`O=C(OC(CO)C(=O)NC12CC3CC(CC(C3)C1)C2)c1ccc(Cl)cc1` (stereo not given) gave a growth of 100%.
Work on `COc1ccc(/C=N/C2=C(C#N)C(c3ccccc3)c3ccc4ccccc4c3O2)cc1` (stereo not given) yielded a growth of 35.4%.
For `CC(C)c1ccc(C(=O)Nc2sc3c(c2C(N)=O)CCC(=O)C3)cc1`, the growth was -96.8% (active).
For `N=C(N)c1ccc(-c2ccc(-c3ccc(Cl)cc3Cl)s2)cc1`, the growth was -28% (active).
In the case of `O=C(/C=C/c1cccc(Cl)c1)c1ccc(Nc2nc(Nc3ccc(F)cc3)nc(Nc3ccc(Cl)cc3)n2)cc1`, the growth is reported as 116%.
With `COc1c(B(O)O)cccc1-c1nc2c(F)cc3[nH]ncc3c2c2c1CCCC2` the growth was 0.144% (active).
Molecule `N#Cc1ccc(O)c(C2=NCC(c3ccccc3)O2)c1` (stereo not given) has a growth of 40.5%.
`COC(=O)c1nc(-c2ccccc2)oc1S(=O)(=O)Cc1ccccc1` was tested, and the growth was -35% (active).
For `OCCn1cc(-c2nc(-c3c[nH]c4ncccc34)cs2)c2cc(F)ccc21`, the growth was 65.8%.
With `O=[N+]([O-])c1cccc(-c2nc3cc4nc5ccccc5[nH]c4cc3n2)c1` the growth was 103%.
In the case of `CN(C)c1ccc(C(=O)OCCCCCCl)cc1`, the growth is reported as 102%.
Work on `CC(C)COc1nc2c(c(=O)n(C)c(=O)n2C)n1C` yielded a growth of 102%.
With `Nc1nc(-c2ccc(Cl)cc2)nc2c1sc(=S)n2-c1ccccc1` the growth was -4.93% (active).
Work on `Cc1ccc(NC(=O)c2sc3nc(C)c(Br)c(C)c3c2N)cc1` yielded a growth of 34.5%.
Molecule `Cc1cc(N2CCCCC2)cc(C)c1-c1csc(NC(=O)c2ccncc2)n1` has a growth of 56.8%.
`CCN1C(=S)N(c2ccccc2)C2C1NN=c1s/c(=C3\C(=O)N(C(C)C)c4ccccc43)c(=O)n12` (stereo not given) was tested, and the growth was 80%.
`O=C(N(c1ccccc1)c1ccccc1)n1cc(I)c2nc(Cl)nc(Cl)c21` showed a growth of 57.9%.
